Source: PubChem (National Center for Advancing Translational Sciences (NCATS))
The list is not random: actives were taken first. Their share in the collection is about 3%.
12-LOX inh: blocks human arachidonate 12S-lipoxygenase. purified 12hLO, xylenol orange hydroperoxide absorbance. 580,000 tested, 1.1% active. Potency, µM (doses to about 108 µM), for the others: top-dose activity change, negative = inhibition, actives largely listed as inhibitors. P18054. AID 1671190; active means well fitted inhibition curve with a large enough effect; inconclusive means small, poorly fitted or top-dose-only effect, or another doubt; inactive means no such curve, though single readings can be large or run the other way; further: potency means the concentration at half of the fitted maximal effect; on the % scale 0 is the no-effect control and ±100 the full control effect
Target sequence (P18054 whole entry, looked up): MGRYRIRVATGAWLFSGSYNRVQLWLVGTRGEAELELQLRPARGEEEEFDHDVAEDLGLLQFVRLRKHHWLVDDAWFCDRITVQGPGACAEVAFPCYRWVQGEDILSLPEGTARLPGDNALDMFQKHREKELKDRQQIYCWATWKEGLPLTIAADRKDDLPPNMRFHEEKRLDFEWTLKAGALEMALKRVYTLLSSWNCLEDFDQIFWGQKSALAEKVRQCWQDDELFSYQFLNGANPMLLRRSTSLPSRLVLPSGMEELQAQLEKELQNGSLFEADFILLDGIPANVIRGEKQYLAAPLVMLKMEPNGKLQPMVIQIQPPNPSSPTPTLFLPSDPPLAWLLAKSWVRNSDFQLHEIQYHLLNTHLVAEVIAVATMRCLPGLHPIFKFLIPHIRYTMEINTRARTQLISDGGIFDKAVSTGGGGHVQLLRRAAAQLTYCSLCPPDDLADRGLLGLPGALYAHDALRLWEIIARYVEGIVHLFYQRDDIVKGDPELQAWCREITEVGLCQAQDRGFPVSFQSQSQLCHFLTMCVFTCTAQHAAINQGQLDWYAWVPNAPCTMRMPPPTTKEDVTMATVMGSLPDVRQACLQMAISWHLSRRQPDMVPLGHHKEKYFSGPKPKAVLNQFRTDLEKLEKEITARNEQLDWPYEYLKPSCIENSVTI
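Purified human 12hLO (150 nM final) in 25 mM Hepes, 0.01% Triton X-100, pH 7.0 was preincubated 15 min at room temperature with compound. Then 40 uM arachidonic acid was added, 30 min. Hydroperoxide was read by Fe-XO absorbance ratio 573/405 nm.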
LDHA block: inhibitors of human lactate dehydrogenase A; activity change, % (values are at about 110 or 230 µM); 480,000 tested, 0.15% active; P00338; purified LDHA, NADH/diaphorase-resazurin fluorescence; active compounds read low; in the data active means activity change below about -30%; inconclusive means mostly about -25% to -30%;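 further: plate controls were DMSO wells for no effect and wells without enzyme for full effect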
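Remaining NADH was detected by diaphorase (0.133 mg/mL) converting 37 µM resazurin to fluorescent resorufin, read at 0 and 20 minutes. The preceding 5-minute room-temperature reaction used 2 nM LDHA, 0.2 mM sodium pyruvate and 0.06 mM NADH at pH 7.4.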
BCR signal inh: chronic active BCR signaling inhibition; ABC-DLBCL IkBa-CBG/CBR reporter, luminescence ratio, 4 h; Potency, µM (highest dose often 46.1 µM), inactives show top-dose activity change, negative = inhibition, most hits filed as inhibitors; 340,000 tested, 0.05% active; AID 493014; active means well fitted inhibition curve with a large enough effect in the signal ratio, with a control signal flat, not every such curve was filed as active; inconclusive means small, poorly fitted or top-dose-only effect, or effect the other way, or a change in a side signal; the % refers to the signal ratio;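 further: potency means the concentration at half of the fitted maximal effect; plate controls were basal doxycycline-induced cells for no effect and cells given 10 µM MG132 for full effect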
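TMD8 human ABC-DLBCL cells with doxycycline-inducible IκBα–green luciferase fusion and unfused red luciferase, in 0.5% FBS medium; compounds up to 46 uM, 4 h at 37C. Green/red luminescence ratio, filter-overlap corrected, fitted to concentration-response curves.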
ClpP mod: qHTS Assay for Activators of ClpP; ATP-dependent Clp protease proteolytic subunit (Bacillus subtilis (strain 168)), P80244; Potency, µM (top dose mostly 57.5 µM), for inactives: at the highest dose activity change, negative = active; purified B. subtilis ClpP, FRET peptide cleavage, 20 min; AID 651965, 2013; 340,000 tested, 1.9% active; active means well fitted falling curve with a large enough effect; inconclusive means small, poorly fitted or top-dose-only effect; inactive means no such curve, though single readings can be large or run the other way; further: potency means the concentration at half of the fitted maximal effect; the source files actives as falling curves though it sought activators and does not explain the sign; nearly all actives have a fitted effect of over 65% in size
Target sequence (P80244 whole entry, looked up): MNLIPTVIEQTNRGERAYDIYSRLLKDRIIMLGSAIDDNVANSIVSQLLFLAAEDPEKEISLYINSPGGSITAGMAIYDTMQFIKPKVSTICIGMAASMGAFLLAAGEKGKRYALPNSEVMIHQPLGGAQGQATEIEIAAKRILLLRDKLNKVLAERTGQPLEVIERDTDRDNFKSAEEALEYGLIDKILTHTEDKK
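ClpP 10 microg/mL final, pH 8 Tris/KCl buffer with BSA, glycerol, Tween-20; compound pinned in; FRET-FV substrate; RT 20 min; Ex320/Em430; ΔFRET vs ADEP 5.8 microM, DMSO, no enzyme.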
hERG WT inh: KCNH2 (human, wildtype) channel inhibition; Q12809; AID 720551; U2OS, BacMam KCNH2, thallium flux FluxOr; active compounds read low; activity change, % at 1.84 µM; 340,000 tested, 0.37% active;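 active means maximum activity change below -70%; inconclusive means maximum activity change between -70% and -50%; inactive means maximum activity change above -50%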; further: on the % scale 0 is the no-effect control and ±100 the full control effect
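U2OS cells transduced with wild-type KCNH2 virus are loaded with FluxOr dye for 45 min, and thallium flux is measured in kinetic reads before and after stimulation buffer. Rate constants are normalized to DMSO controls.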
KCNH2 3.1 inh: inhibitors of human KCNH2 3.1 potassium channel isoform; U2OS KCNH2 3.1, thallium flux FluxOr; active compounds read low; activity change, % (tested at about 1.8 µM); 340,000 tested, 0.95% active;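 active means maximum activity change below -70%; inconclusive means maximum activity change from -70% to -50%; inactive means maximum activity change above -50%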;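 further: thallium influx rate constant from kinetic fluorescence after stimulation buffer; on the % scale 0 is the no-effect control and ±100 the full control effect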
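Channel expression came from 3.1 mutant virus (1.77 x 10^8 /mL) applied to suspended U2OS cells for 4 h. Flux was tracked with FluxOr dye plus Red40 quencher, and kinetic rate constants normalized to controls.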
Active calls of the source: *; ? = inconclusive; · = no result shown; [ ] = another dose, or the depositor's remark.

SMILES | 12-LOX inh | LDHA block | BCR signal inh | ClpP mod | hERG WT inh | KCNH2 3.1 inh
Cc1cc2oc(=O)c(CC(=O)O)c(C)c2c2occ(-c3ccccc3)c12 | -21.9% | -5.0 | · | 31.6µM* | · | ·
CCOC(=O)c1c(-c2ccco2)csc1N | -1.1% | 13.7 | ? | -1.0% | -6.8 | 14.0
CCOC(=O)C1(CCCc2ccccc2)CCN(CCCn2cccn2)CC1 | -25.3% | -4.8 | -1.7% | 0.8% | -131.1* | -110.8*
O=[N+]([O-])c1cccc(NN=Nc2ccccc2)c1 | 15.8µM* | -2.3 | ? | -0.6% | -0.5 | -26.2
CCOc1ccc2nc(Cl)c(C3CC(c4ccco4)=NN3S(=O)(=O)c3ccccc3)cc2c1 (stereo not given) | ? | -1.4 | 0.9% | -23.6% | -32.3 | -70.9*
CCCn1c(N)c(C(=O)CSc2ccc3ccccc3n2)c(=O)[nH]c1=O | ? | -13.2 | · | · | · | ·
Cc1cccc(NC(=O)CC2Nc3ccccc3NC2=O)c1C (stereo not given) | ? | -13.6 | · | · | · | ·
Cc1ccccc1-c1nnc2sc(NC(=O)c3ccccc3)nn12 | -10.5% | 3.6 | · | · | · | ·
CC(NC(=O)c1sc2cc([N+](=O)[O-])ccc2c1Cl)C(C)(C)C (stereo not given) | 31.6µM* | -3.0 | -6.4% | 0.7% | 8.8 | -1.5
OCCN1CCN(C(c2cccs2)c2ccc3cccnc3c2O)CC1 (stereo not given) | · | · | -20.6% | · | · | ·
COc1ccccc1/C=C/C1=NC(=C\C=C/c2ccccc2)/C(=O)O1 | 44.7µM* | -8.8 | 11.5% | -3.5% | -8.7 | -0.2
COC(=O)c1coc(-c2ccc(OC)cc2)c1C(=O)OC | 3.7% | -2.0 | -15.2% | 31.6µM* | -11.5 | -1.2
CCc1cccc(C)c1NC(=O)Cn1nc(C(=O)O)c2ccccc2c1=O | 15.8µM* | -0.1 | · | · | · | ·
Cc1cc(=O)[nH]c(SCc2nc3ncccn3c2Br)n1 | -19.6% | -1.3 | -4.2% | 28.2µM* | 1.6 | -1.6
CN(C)CC1CCC/C(=C/c2ccc(Cl)cc2)C1=O (stereo not given) | 35.5µM* | -2.8 | · | 1.6% | 5.0 | -4.1
Cc1cc(C)cc(NC(=O)C(Sc2nnnn2C2CCCC2)c2ccccc2)c1 (stereo not given) | ? | 2.4 | · | · | · | ·
CCOC(=O)C(NC(=O)/C=C/c1c(F)cccc1Cl)C(=O)OCC | -6.7% | -0.1 | · | · | · | ·
NC(=S)Nc1ccc(S(N)(=O)=O)cc1 | ? | 3.7 | · | · | · | ·
Cc1ccc(NC(=S)Nc2ccccc2)nc1 | 22.4µM* | -0.1 | · | · | · | ·
CC1=C/C(=N\Nc2ccccc2Cl)CC1 | ? | 9.5 | · | · | · | ·
Cc1cccc(/C=N/NC(=O)c2cc3c(s2)-c2ccccc2CC3)c1 | 3.7% | -3.9 | ? | 28.2µM* | 4.4 | -12.0
COc1ccc(/C=C2\SC(N3CCCCC3)=NC2=O)cc1OC | 0.0% | -1.6 | ? | · | -0.4 | -6.5
CCCN(CC1CCOC1)C(=O)Nc1ccc(Br)cc1 (stereo not given) | 34.5% | · | · | · | · | ·
Cc1ccc2cc(CCNC(=O)c3cc4ccccc4o3)c(=O)[nH]c2c1C | -18.9% | -2.6 | -8.9% | -11.1% | 1.7 | -1.6
Nc1ccc2c(c1)C/C(=C/c1ccco1)C2=O | ? | -2.2 | -1.6% | 14.1µM* | -26.0 | -3.0
SMILES | 12-LOX inh | LDHA block | BCR signal inh | ClpP mod | hERG WT inh | KCNH2 3.1 inh
COc1ccc(COCC(O)Cn2nc(-c3ccccc3)c3ccccc3c2=O)cc1 (stereo not given) | 10.4% | 2.1 | · | · | · | ·
COc1ccc2c(c1)Cc1sc(NC(=O)c3ccccc3Cl)nc1-2 | ? | 0.5 | · | · | · | ·
O=C(Cc1ccc(-c2csc(Nc3ccc(F)cc3)n2)s1)N1CCOCC1 | 31.6µM* | 17.3 | · | · | · | ·
Cc1ccccc1C(=O)N1CC(=O)Nc2ccc(F)cc2C1c1ccc(F)cc1 (stereo not given) | ? | -14.8 | ? | 31.6µM* | 5.2 | -9.8
CCCNC(=O)N[C@@H]1CCC[C@@H](C(=O)N(CC)CC)CC(=O)N(C)C1 | 39.8µM* | · | · | · | · | ·
Cc1ccc(Cn2cccc(NC(=O)NCc3ccccc3)c2=O)cc1 | -19.8% | 0.1 | -5.5% | 31.6µM* | 3.1 | -3.7
COc1ccc(/C(C)=N/NC(=S)NCCc2ccccc2)cc1 | 0.0% | -3.4 | ? | · | -5.8 | 3.2
CCc1ccc(OCC(=O)NNC(=S)NC(=O)C2CC2)c(Br)c1 | ? | -3.2 | 5.0% | 2.0% | -24.0 | 7.4
Cc1ccc(S(=O)(=O)c2c(N)n(CCCO)c3nc4ccccc4nc23)cc1 | ? | -6.2 | 9.4% | 29.2% | -1.7 | -6.1
COC[C@@H]1CN(C(=O)c2ccc3ccccc3n2)C[C@H]1c1ccncc1 | 17.9% | · | · | · | · | ·
CCC(CO)NS(=O)(=O)c1ccc(Cl)c(Cl)c1Cl (stereo not given) | ? | -0.3 | · | · | · | ·
CC(=O)Nc1sc(C)c(C)c1C(=O)OCC(=O)Nc1cccc(C)c1 | -8.8% | 0.0 | 1.2% | 5.4% | 3.5 | 2.8
O=C1c2ccccc2OC2(C=Cc3ccccc3O2)N1Cc1ccccc1 (stereo not given) | 0.0% | 0.1 | ? | -4.5% | -0.4 | -1.8
COc1ccccc1COC(=O)N/C=C/c1ccco1 | 50.1µM* | -4.1 | -0.3% | · | -10.5 | -11.3
CC(NC(=O)c1ccco1)C(=O)OCC(=O)c1ccc(Cl)s1 (stereo not given) | -20.4% | -3.4 | 3.4% | · | -223.8* | -4.0
CCc1ccc(-n2nc(CO)c(C(=O)NCCOC)n2)cc1 | -22.6% | -5.0 | · | 12.6µM* | · | ·
COc1ccc(CNCCC(c2ccccc2)c2ccc(OC(C)C)cc2)cc1OC (stereo not given) | -26.0% | -1.8 | ? | ? | ? | ?
COc1ccc(/C=C/c2ccc3ccccc3n2)cc1OC | 28.2µM* | 4.2 | · | 4.3% | · | ·
CCOC(=O)N1CCN(c2ncnc3c2[nH]c2ccc(OC)cc23)CC1 | -23.0% | -0.8 | 2.0% | 25.1µM* | 3.7 | 21.0
COC(=O)C1=NN[C@H](C(=O)OC)[C@H]1c1ccccc1 | 4.9% | -5.0 | 5.6% | -1.1% | -1.3 | 6.9
CCn1cc(C(=O)Nc2ccc(Cl)cc2Cl)cn1 | 188.1% | -8.4 | · | · | 1.7 | 25.5
COc1ccc(CC(=O)N(Cc2cc3cc(OC)ccc3[nH]c2=O)C(C)C)cc1 | 0.0% | 1.9 | ? | 31.6µM* | -7.5 | ·
COc1ccc(CN2CCC(N(CCc3ccccc3)Cc3ccccc3)CC2)c(OC)c1 | ? | -15.5 | ? | · | -72.4* | -107.1*
O=C1c2ccccc2C(=O)N1CCCc1nc(-c2ccccn2)no1 | 0.0% | -2.3 | -0.1% | 0.0% | -6.4 | -100.3*
CCOC(=O)Cn1nc(/C=C/c2ccc(C)cc2)ccc1=O | 33.8% | -3.1 | -11.7% | 31.6µM* | -10.5 | -12.5
